{"source": "PubChem BioAssay AID2320", "about": "(National Center for Advancing Translational Sciences (NCATS), 2010)", "note": "Inconclusive results are not listed. A call without a number means that no potency is given here. The source made the active and inactive calls. The call rests on the fitted dose curve. Potency means the concentration at half of the fitted maximal effect.", "data": [{"test": "A qHTS for Small Molecule Inhibitors of Shiga Toxin (Confirmatory); further: nearly all actives have a fitted effect of over 75% in size", "conditions": "Cell-based Shiga toxin protection reporter assay; series mostly up to 38.3 µM", "values": [{"molecule": "CSCc1cc(N2CCOCC2)nc(SCc2ccc(Cl)cc2Cl)n1", "Potency": "inactive"}, {"molecule": "Cc1ccc(NC(=O)C(C)N=C2NS(=O)(=O)c3ccccc32)cc1", "note": "(stereo not drawn)", "Potency": "0.0005 µM (active)"}, {"molecule": "O=C(Nc1ccc(/C=C/c2nc3ccccc3o2)cc1)c1ccc(F)cc1", "Potency": "3.18 µM (active)"}, {"molecule": "Cc1noc(C)c1S(=O)(=O)Nc1cccc(CO)c1", "Potency": "inactive"}, {"molecule": "O=C(O)Cc1ccc2oc(-c3ccccn3)nc2c1", "Potency": "12.6 µM (active)"}, {"molecule": "O=C(Nc1cccc(-c2csc(Nc3ccc(Cl)cc3)n2)c1)c1ccccc1", "Potency": "6.34 µM (active)"}, {"molecule": "Cc1cc(C)n(-c2nc3c(c(=O)[nH]c(=O)n3C)n2Cc2cccc(Br)c2)n1", "Potency": "inactive"}, {"molecule": "CC(C)(C)C(=O)Cn1ncc(N2CCOCC2)c(Br)c1=O", "Potency": "22.5 µM (active)"}, {"molecule": "CNC(=O)CSc1nnc(-c2cc(C)cc(C)c2)o1", "Potency": "inactive"}, {"molecule": "O=C(NCC(=O)N1CCCC(C(F)(F)F)C1)c1ccc(Oc2ccccc2)cc1", "note": "(stereo not drawn)", "Potency": "inactive"}, {"molecule": "Cc1nn(-c2ccc(C(=O)O)cc2)c2c1C(=O)CC(C)(C)C2", "Potency": "inactive"}, {"molecule": "CN1CCN(Cc2ccc(N)cc2)CC1", "Potency": "inactive"}, {"molecule": "Cc1cc(NC(=O)CSc2nc3ccsc3c(=O)n2Cc2ccccn2)n[nH]1", "Potency": "25.2 µM (active)"}, {"molecule": "CCN(C1CCCCC1)S(=O)(=O)c1ccc(S(=O)(=O)NCc2ccncc2)cc1", "Potency": "inactive"}, {"molecule": "CCNc1c(NC(=O)c2cccs2)c(=O)oc2ccccc12", "Potency": "inactive"}, {"molecule": "COc1ccccc1CN(Cc1cccnc1)S(=O)(=O)c1ccc(-n2cnnn2)c(OC)c1", "Potency": "inactive"}, {"molecule": "CC[N+](CC)(CCO)CCCN1C(=O)C2CC=C(Cl)CC2C1=O", "note": "(stereo not drawn)", "Potency": "inactive"}, {"molecule": "CCOC(=O)Cc1csc(NC(=O)CSc2ncnc3c2cnn3-c2ccc(OC)cc2)n1", "Potency": "5.04 µM (active)"}, {"molecule": "OC1C[N+]2(CCCCC2)C1", "Potency": "inactive"}, {"molecule": "O=C1C(Cl)=C(Nc2ccccc2)C(=O)c2ccccc21", "Potency": "3.18 µM (active)"}, {"molecule": "CC1CCCC(C)N1C(=O)Cn1nnc(-c2ccccc2)n1", "note": "(stereo not drawn)", "Potency": "inactive"}, {"molecule": "O=C1NC(=Nc2ccc(O)cc2)S/C1=C\\C=C\\c1ccco1", "Potency": "0.634 µM (active)"}, {"molecule": "Cc1cccc(C(=O)NC(NCCc2ccccc2)C(Cl)(Cl)Cl)c1", "note": "(stereo not drawn)", "Potency": "inactive"}, {"molecule": "c1cc2c(cc1Cn1cnnn1)OCO2", "Potency": "inactive"}, {"molecule": "O=C(CSc1nnc(-c2ccccn2)o1)Nc1ccccc1C(F)(F)F", "Potency": "8.95 µM (active)"}, {"molecule": "C=C1C(O)C2OC3(CCC(/C=C/C(C)C4CC(C)=CC5(OC(CC(C)(O)C(=O)O)CCC5O)O4)O3)CCC2OC1C(O)CC(C)C1OC2(CCCCO2)CCC1C", "note": "(stereo not drawn)", "Potency": "20 µM (active)"}, {"molecule": "O=C(Cn1cnc2cc([N+](=O)[O-])ccc2c1=O)NCc1ccc(Cl)cc1", "Potency": "inactive"}, {"molecule": "Cc1cc(C)c2nc(-c3ccccn3)cc(C(=O)NCc3ccco3)c2c1", "Potency": "15.9 µM (active)"}, {"molecule": "CC(=O)c1ccccc1Oc1ncnc(N)c1[N+](=O)[O-]", "Potency": "inactive"}, {"molecule": "O=c1cc(-c2cccc(F)c2)[nH]c2ccc(Cl)cc12", "Potency": "inactive"}, {"molecule": "NS(=O)(=O)c1ccc(CCNC(=O)c2ccc(NC3=NC4CS(=O)(=O)CC4S3)cc2)cc1", "note": "(stereo not drawn)", "Potency": "inactive"}, {"molecule": "COc1ccc(NC(=O)c2c(Cl)n(C)c3ccccc23)cc1", "Potency": "11.3 µM (active)"}, {"molecule": "O=C1ON=C(c2ccccc2)/C1=C/c1ccc(OS(=O)(=O)c2ccccc2)cc1", "Potency": "7.11 µM (active)"}, {"molecule": "O=C(/C=C/c1cn(CC(O)CN2CCCCC2)c2ccccc12)c1cccs1", "note": "(stereo not drawn)", "Potency": "inactive"}, {"molecule": "CCCNC(=O)c1ccc2snnc2c1", "Potency": "inactive"}, {"molecule": "COc1ccc(-c2cnc[nH]2)cc1", "Potency": "inactive"}, {"molecule": "CCCc1nc2ccccc2c(=O)n1NC(=O)c1c(O)c2ccccc2[nH]c1=O", "Potency": "14.2 µM (active)"}, {"molecule": "COc1ccc2nc3cc(Cl)ccc3c(NCCCN3CCN(CCCNc4c5ccc(Cl)cc5nc5ccc(OC)cc45)CC3)c2c1", "Potency": "inactive"}]}]}
